Inconclusive results are not listed. Calls of active or inactive are those of the source. Unless noted, calls come from the whole dose curve; as a rule, active = well fitted curve in the direction sought with a large enough effect in the repeat runs; inconclusive = weak or mixed curves; inactive = no such curve, though single readings can be large; an effect the other way counts as inactive or inconclusive.
What was measured:
[1] = qHTS assay for small molecule agonists of the p53 signaling pathway (AID 651631; calls by dose curve; note: nearly all actives have a fitted effect of over 15% in size)
Summary of the method: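 Quantitative high-throughput format: 4,000 p53RE-bla HCT-116 cells/well, 5 h pre-incubation, 16 h compound exposure at 37 °C, 2 h room-temperature substrate step, fluorescence intensity measured.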

[2] = qHTS assay for small molecules that induce genotoxicity in human embryonic kidney cells expressing luciferase-tagged ATAD5 (AID 651632); note: nearly all actives have a fitted effect of over 15% in size
Summary of the method: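 A rise in luciferase signal from ATAD5-tagged HEK293T cells marks genetic stress. Cells were exposed to compounds for 16 hr at 37C, 5% CO2, then luciferase was quantified after a 30 min room-temperature incubation with Amplite.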

[3] = qHTS assay for small molecule agonists of the p53 signaling pathway - cell viability (AID 651633; calls by dose curve;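 note: p53RE-bla HCT reporter cells with a stable beta-lactamase p53 reporter; nearly all actives have a fitted effect of over 30% in size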)
Summary of the method: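 p53RE-bla cells, seeded at 4,000 per well and rested 5 h at 37 C/5% CO2, received compounds in DMSO for 16 h at 37 C. CellTiter-Glo was then added, and luminescence was read after 30 min at room temperature to gauge cytotoxicity.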

[4] = qHTS assay for small molecules that induce genotoxicity in human embryonic kidney cells expressing luciferase-tagged ATAD5 - cell viability (AID 651634; calls by dose curve; note: nearly all actives have a fitted effect of over 25% in size)
Summary of the method: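 Cytotoxicity counter-readout: after 15.5 hr compound treatment at 37C, live-cell protease activity in ATAD5-luciferase HEK293T cells measured by CellTiter-Fluor fluorescence, 30 min development at 37C.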

[5] = qHTS assay to test for compound auto fluorescence at 590 nm (red) in HepG2 cells (AID 720674)
Summary of the method: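 Intrinsic compound fluorescence in the red window (Ex/Em 540/590 nm) is measured in attached HepG2 cells exposed for 1 hr, DMSO vehicle as baseline, benchmarked to Rose Bengal sodium.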

[6] = qHTS assay to test for compound auto fluorescence at 535 nm (green) in HepG2 cells (AID 720675)
[7] = qHTS assay to test for compound auto fluorescence at 460 nm (blue) in HEK293 cells (AID 720678)
Summary of the method: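 HEK293 cells (2,000/well, medium with 10% dialyzed FBS) attached 4-5 hr, then exposed to compound overnight at 37C, 5% CO2. Blue fluorescence read at 405/460 nm, with triamterene as reference fluorophore.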

[8] = qHTS assay to test for compound auto fluorescence at 590 nm (red) in HEK293 cells (AID 720679)
Summary of the method: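 HEK293 cells (2,000/well, 10% dialyzed FBS) attached 4-5 hr, then dosed with compound or DMSO and incubated overnight at 37C, 5% CO2. Red fluorescence read at 540/590 nm, Rose Bengal sodium as reference fluorophore.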

[9] = qHTS assay to test for compound auto fluorescence at 535 nm (green) in HEK293 cells (AID 720680)
[10] = qHTS assay to test for compound auto fluorescence at 460 nm (blue) in HEK293 cell free culture (AID 720681)
Summary of the method: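 Test compounds were pinned into cell-free culture medium (DMEM with 10% FBS) and fluorescence was read directly at Ex/Em 405/460 nm. Signals were expressed as fluorescence equivalents of triamterene, with DMSO vehicle as control.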

[11] = qHTS assay to test for compound auto fluorescence at 535 nm (green) in HEK293 cell free culture (AID 720682)
Summary of the method: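 Measurement is a direct plate read of green fluorescence (485 nm in, 535 nm out) after compound addition to serum-supplemented DMEM lacking cells, with fluorescein used to express intensities.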

[12] = qHTS assay to test for compound auto fluorescence at 590 nm (red) in HEK293 cell free culture (AID 720683)
Summary of the method: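 Tox21 10K library compounds were pinned into cell-free DMEM with 10% FBS and fluorescence was read at excitation 540 nm. Activity is expressed as Rose Bengal sodium equivalency.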

[13] = qHTS assay to test for compound auto fluorescence at 460 nm (blue) in HepG2 cell free culture (AID 720685)
Summary of the method: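 Cell-free plates of MEM plus 10% FBS received 23 nL compound or DMSO vehicle; blue-channel (405/460 nm) intensity scored against triamterene as reference fluorophore.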

[14] = qHTS assay to test for compound auto fluorescence at 535 nm (green) in HepG2 cell free culture (AID 720686)
[15] = qHTS assay to test for compound auto fluorescence at 460 nm (blue) in HepG2 cells (AID 720687)
Summary of the method: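 Cells (2,000/well in MEM with 10% FBS) attached overnight at 37 C, then were exposed to compound or DMSO for 1 hr at 37 C, 5% CO2. Fluorescence read at Ex/Em 405/460 nm, expressed as triamterene-equivalent signal.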

[16] = target: Glucocorticoid receptor (Homo sapiens) (UniProt P04150); test: qHTS assay to identify small molecule agonists of the glucocorticoid receptor (GR) signaling pathway (AID 720691; active = well fitted activation curve with a large enough effect in the signal ratio in the repeat runs, not every such curve was filed as active; the % refers to the signal ratio); conditions: GR-bla HeLa, beta-lactamase reporter ratio, 18 h; activation: at 62.4 µM (top of the series)
Chain of Glucocorticoid receptor (Homo sapiens) (P04150 whole entry, looked up): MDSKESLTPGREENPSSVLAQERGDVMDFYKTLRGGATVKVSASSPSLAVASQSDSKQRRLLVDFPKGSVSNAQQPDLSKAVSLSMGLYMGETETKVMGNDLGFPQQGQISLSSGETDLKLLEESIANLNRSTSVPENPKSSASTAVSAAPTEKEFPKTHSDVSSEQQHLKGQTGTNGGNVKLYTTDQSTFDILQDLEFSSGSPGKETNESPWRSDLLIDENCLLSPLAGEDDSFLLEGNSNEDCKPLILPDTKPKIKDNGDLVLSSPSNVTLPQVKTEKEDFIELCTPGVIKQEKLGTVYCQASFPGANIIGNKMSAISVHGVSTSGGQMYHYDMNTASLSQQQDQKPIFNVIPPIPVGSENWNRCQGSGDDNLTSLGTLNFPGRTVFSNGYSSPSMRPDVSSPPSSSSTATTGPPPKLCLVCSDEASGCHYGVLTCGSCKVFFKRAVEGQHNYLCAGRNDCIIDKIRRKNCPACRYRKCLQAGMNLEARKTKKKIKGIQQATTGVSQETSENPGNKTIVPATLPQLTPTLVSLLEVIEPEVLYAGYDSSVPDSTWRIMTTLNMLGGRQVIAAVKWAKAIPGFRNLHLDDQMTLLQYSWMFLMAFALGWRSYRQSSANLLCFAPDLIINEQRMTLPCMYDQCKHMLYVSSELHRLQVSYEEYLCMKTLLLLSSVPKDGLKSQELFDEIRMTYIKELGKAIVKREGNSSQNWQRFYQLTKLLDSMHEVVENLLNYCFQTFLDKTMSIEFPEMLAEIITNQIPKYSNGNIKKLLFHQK
Summary of the method: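 Agonist-mode qHTS in HeLa cells stably expressing a glucocorticoid-response-element beta-lactamase reporter. Fluorescence intensity read with FRET substrate (2 h, room temperature) after 18 h compound treatment at 37 C.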

[17] = qHTS assay for small molecule disruptors of the mitochondrial membrane potential - cell viability (AID 720634; calls by dose curve;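 note: human HepG2 liver cancer cells; nearly all actives have a fitted effect of over 20% in size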)
Summary of the method: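 Cytotoxicity was quantified from ATP content by CellTiter-Glo luminescence in the same wells as the MMP dye read-out. HepG2 (2,000 cells/well) were plated overnight and exposed to compounds for 1 hr at 37 C.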

[18] = qHTS assay for small molecule disruptors of the mitochondrial membrane potential (AID 720635)
Summary of the method: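 HepG2 cells (2,000/well) attached overnight at 37C, then took compound for 1 hr at 37C, 5% CO2. Mito-MPS dye was added for 30 min; fluorescence was read at 490/535 nm (monomers) and 540/590 nm (aggregates).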

[19] = target: Glucocorticoid receptor (Homo sapiens) (UniProt P04150); test: qHTS assay to identify small molecule antagonists of the glucocorticoid receptor (GR) signaling pathway (AID 720692; active = well fitted inhibition curve with a large enough effect in the signal ratio in the repeat runs, not every such curve was filed as active; the % refers to the signal ratio)
Summary of the method: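 Inhibition of dexamethasone-driven (5 nM final) beta-lactamase expression was measured in GRE-reporter HeLa cells over 18 h at 37C. Fluorescence was read after 2 h with the B/G FRET substrate at room temperature.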

[20] = qHTS assay to test for compound auto fluorescence at 590 nm (red) in HepG2 cell free culture (AID 720684)
Summary of the method: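 Ex 540 / Em 590 nm read of compound in cell-free MEM (10% FBS). Rose Bengal sodium reference.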

Measured: Potency

CCOC(=O)NNc1nncc2ccccc12
not listed: [17] | [18] | [19] | [20]
inactive: all other assays above

O=C1CCC(N2C(=O)c3ccccc3C2=O)C(=O)N1 (stereo unspecified)
not listed: [4] | [20]
inactive: all other assays above

CN(C)CCOCCN(C)C
not listed: [16] | [17] | [18]
inactive: all other assays above

CC(C)(C)[C@@H](O)[C@@H](Cc1ccc(Cl)cc1)n1cncn1
not listed: [4] | [13] | [16] | [17] | [18] | [20]
inactive: all other assays above

c1ccc2scnc2c1
not listed: [4] | [16]
inactive: all other assays above

CC(=O)OCC(=O)[C@@]12N=C(C)O[C@@H]1C[C@H]1[C@@H]3CCC4=CC(=O)C=C[C@]4(C)[C@H]3[C@@H](O)C[C@@]12C
not listed: [2] | [16] | [17] | [18] | [19]
inactive: all other assays above

O=C(O)c1ccc2c(c1)C(=O)OC2=O
not listed: [4] | [13] | [16] | [17]
inactive: all other assays above

CC1=C(C)S(=O)(=O)CCS1(=O)=O
not listed: [4] | [16] | [18]
inactive: all other assays above

O=c1[nH]c(=O)n([C@H]2CCCO2)cc1F
not listed: [2] | [4] | [15] | [16] | [19]
inactive: all other assays above
